From PubChem BioAssay (NCI)
The panel holds about 83,000 compounds, 20% with a hit somewhere; the sample as a whole holds those more often.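 48-hour exposure, single concentration, 96-well plates; percent growth endpoint where 0 means no net growth. Active: below 10.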 Values without a mark were called inactive. The source made the active and inactive calls.

Key:
Assay in all cases: NCI-60 one-dose screen, 48 h (100 = growth as untreated, 0 = no growth, -100 = all killed)
Settings in all cases: 10 µM unless noted
HCT-15 colon = test system: HCT-15 colon
HT29 colon = test system: HT29 colon
SNB-75 CNS = test system: SNB-75 CNS
SNB-19 CNS = test system: SNB-19 CNS
U251 CNS = test system: U251 CNS
PC-3 prostate = test system: PC-3 prostate
SK-MEL-5 melanoma = test system: SK-MEL-5 melanoma
UACC-62 melanoma = test system: UACC-62 melanoma
LOX IMVI melanoma = test system: LOX IMVI melanoma
SK-MEL-28 melanoma = test system: SK-MEL-28 melanoma

SMILES	growth (HCT-15 colon)	growth (HT29 colon)	growth (SNB-75 CNS)	growth (SNB-19 CNS)	growth (U251 CNS)	growth (PC-3 prostate)	growth (SK-MEL-5 melanoma)	growth (UACC-62 melanoma)	growth (LOX IMVI melanoma)	growth (SK-MEL-28 melanoma)
COc1ccc(-c2cc(-c3nnc(SCC(=O)Nc4ccc(C(C)=O)cc4)o3)c3ccccc3n2)cc1	23.3%	38.9%	-5.55% (active)	13.8%	-68.6% (active)	6.81% (active)	5.12% (active)	25.8%	4.15% (active)	42.7%
COc1ccc2cc(/C=C3\N=C(c4cc(OC)c(OC)c(OC)c4)OC3=O)c(OC)nc2c1	99.4%	98.8%	98.3%	94.6%	92.8%	93.6%	103%	89.7%	102%	110%
O=C(O)c1cn(C2CC2)c2cc(N3CCN(Cc4nnc(Nc5ccccc5)o4)CC3)c(F)cc2c1=O	101%	93.8%	82.2%	108%	105%	105%	106%	100%	87.9%	100%
OCCNc1nc(NCCO)nc(Nc2ccc(C3=NN(c4cc(Cl)cc(Cl)c4)C(c4ccc(Cl)cc4)C3)cc2)n1 (stereo not given)	5.12% (active)	-46% (active)	-6.43% (active)	15.8%	-47.8% (active)	-12.1% (active)	24.9%	13.1%	-53.4% (active)	-55.8% (active)
CC(C)(C)c1nc2c(s1)c1nc(N)ncc1c1ccc(NS(=O)(=O)c3c(F)cccc3F)c(F)c12	42.7%	10.8%	57.4%	105%	73%	51.9%	36.1%	-2.66% (active)	20.5%	4.5% (active)
Cn1c2c(c3ccc(-c4ccn[nH]4)cc3c1=O)C(=O)c1ccccc1-2	15.7%	18.9%	71%	27.4%	13.5%	63.2%	21.1%	47.9%	0.163% (active)	88.6%
CCSc1ccc(C2C(Br)C(=O)N2c2cc(OC)c(OC)c(OC)c2)cc1 (stereo not given)	15.2%	2.99% (active)	51.1%	33.4%	12.1%	20%	-11.3% (active)	29.6%	25.7%	56.7%
CCOC(=O)c1cnn(-c2nc(-c3ccc(F)cc3)c(C#N)c(N3CCOCC3)n2)c1N	101%	92%	82.2%	95.1%	95.3%	95.1%	96.6%	90.8%	106%	111%
COc1cc(-c2csc(NC(=O)Nc3ccc(C(F)(F)F)cc3)n2)cc(OC)c1OC	10.6%	3.06% (active)	-12.1% (active)	14.1%	6.12% (active)	3.3% (active)	-54.7% (active)	-0.579% (active)	4.24% (active)	16.3%
COc1cc2cc(c1Cl)N(C)C(=O)C[C@H](OC(=O)[C@H](C)N(C)C(=O)CCS)C[C@]1(C)O[C@H]1[C@H](C)[C@@H]1C[C@@](O)(NC(=O)O1)[C@H](OC)/C=C/C=C(\C)C2	11.2%	0.342% (active)	21%	34%	10.2%	22%	-33.1% (active)	36.8%	13.6%	57.2%
COc1ccc(-c2cn(-c3ccc(Cl)cc3)c(=S)[nH]2)cc1OC	63.4%	44.2%	111%	90.6%	75%	72.4%	41.7%	72.5%	0.188% (active)	92.4%
Cc1c(Cl)cccc1NC(=O)c1sc2nc3c(cc2c1N)COCC3	19.6%	5.9% (active)	19.4%	26.5%	22.6%	30.3%	23.9%	31.1%	35.5%	58.6%
COc1cc(/C=N/Nc2nc(-c3ccc(F)cc3)c(C#N)c(N3CCOCC3)n2)ccc1O	99.9%	96%	84%	92.9%	97.6%	96.4%	102%	99%	107%	99.9%
CC(=O)Nc1ccc2c(c1)Cc1cc(F)ccc1-2	105%	92.2%	87.4%	103%	95.5%	95.5%	102%	90.7%	95.8%	117%
O=C(Nc1ccc2ncnc(Nc3cccc(C(F)(F)F)c3)c2c1)c1cccs1	38.9%	18%	89.2%	40.1%	17%	20.9%	61.1%	67.5%	65.5%	89.1%
C=C(C)[C@@H]1CC[C@]2(C(=O)OCCOCCOCC[P+](c3ccccc3)(c3ccccc3)c3ccccc3)CC[C@]3(C)[C@H](CC[C@@H]4[C@@]5(C)CC[C@H](C)C(C)(C)[C@@H]5CC[C@]43C)[C@@H]12	-86.7% (active)	-81.6% (active)	-90% (active)	-72.2% (active)	-83.5% (active)	-84.9% (active)	-98% (active)	-77.8% (active)	-86.3% (active)	-80% (active)
C/C(=C\c1cnc(C)s1)[C@@H]1C[C@@H]2O[C@@H]2CCC[C@H](C)[C@H](O)[C@@H](C)C(=O)C(C)(C)[C@@H](O)CC(=O)O1	23%	8.92% (active)	-1.96% (active)	44%	24.5%	34.2%	34.3%	51%	46.4%	75.1%
C/C(=N/Nc1nc2ccccc2n1C)c1ccccn1	25.3%	14.7%	28%	15.2%	0.141% (active)	19.1%	-6.67% (active)	-26.5% (active)	-39.4% (active)	27.6%
O=c1cc(/C=N\Nc2nc(-c3ccc(Cl)cc3Cl)cs2)c2cc(Cl)ccc2o1	90.7%	99.3%	80.6%	106%	101%	80.1%	86.3%	80.6%	89.8%	90.6%
CC(=O)Nc1c(C(=O)Nc2ccccc2)sc2nc3c(cc12)C(OC(C)=O)CCC3 (stereo not given)	99.7%	104%	88.2%	95.8%	94.8%	89%	82.5%	59%	92.2%	88.9%
O=C(CCc1nnc2sc(OCc3ccccc3)nn12)c1nc2ccc([N+](=O)[O-])cc2[nH]1	108%	107%	103%	108%	99.8%	94.4%	110%	96.6%	91.3%	115%
CCC1=C[C@H]2CN(CCc3c([nH]c4ccccc34)[C@@](C(=O)OC)(c3cc4c(cc3OC)N(C)[C@H]3[C@@](O)(C(=O)OC)[C@H](OC(C)=O)[C@]5(CC)[C@@H]6C[C@@H]6CN6CC[C@]43[C@@H]65)C2)C1	7.44% (active)	-18.4% (active)	-3.68% (active)	21.1%	13%	29.4%	-25.5% (active)	17%	17%	58.5%
COc1cc(C(C)c2ccc3c(ccn3C)c2)cc(OC)c1OC (stereo not given)	15.9%	3.88% (active)	47%	33.5%	14.4%	23.2%	-51.8% (active)	32.7%	23.2%	67%
C=C1C(=O)O[C@H]2[C@H]1CC/C(COC(=O)CCCCC(=O)OC/C1=C/CC[C@@]3(C)O[C@H]3[C@H]3OC(=O)C(=C)[C@@H]3CC1)=C\CC[C@@]1(C)O[C@@H]21	18.1%	40.1%	79.2%	89.9%	81.4%	68.6%	77.9%	48.3%	52.2%	76.8%
CC(C)(C#N)c1cc(F)cc(C(=O)Nc2cc(Nc3ncccc3-c3ncnc4nc[nH]c34)ccc2F)c1	37.8%	10.1%	78.7%	58%	40.7%	54.2%	20.3%	9.35% (active)	-23.6% (active)	18.5%
